Assay results published in PubChem BioAssay (Tox21).
Records with an inconclusive call do not appear. Calls of active or inactive are those of the source. The call rests on the fitted dose curve; in most records, active means well fitted curve in the direction sought with a large enough effect in the repeat runs; inconclusive means weak or mixed curves; inactive means no such curve, though single readings can be large; an effect the other way counts as inactive or inconclusive.

Columns and labels:
[1] = A CellTox Green Cytotoxicity Assay to monitor cytotoxicity in HEK293 cells - 32 hour (AID 1224881); further: nearly all actives have a fitted effect of over 40% in size; further: potency means the concentration at half of the fitted maximal effect
Outline: (§1)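 HEK293 cells, 600/well, were preincubated 5 hours and then exposed to compounds at 37 C for up to 40 hours. A cell-impermeant cyanine dye staining dead-cell DNA was read by fluorescence at 0, 8, 16, 24, 32 and 40 h time points.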

[2] = A CellTox Green Cytotoxicity Assay to monitor cytotoxicity in HepG2 cells - 0 hour (AID 1224882); further: nearly all actives have a fitted effect of over 35% in size; further: potency means the concentration at half of the fitted maximal effect
Outline: (§2)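 HepG2 cells, 600/well, preincubated 5 h with CellTox Green dye, then exposed to Tox21 compounds in DMSO at 37 C for up to 40 h. Dead-cell DNA fluorescence read at the indicated time point.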

[3] = A CellTox Green Cytotoxicity Assay to monitor cytotoxicity in HepG2 cells - 32 hour (AID 1224883); further: nearly all actives have a fitted effect of over 50% in size; further: potency means the concentration at half of the fitted maximal effect
Outline: as §2

[4] = A CellTox Green Cytotoxicity Assay to monitor cytotoxicity in HEK293 cells - 8 hour (AID 1224884); further: nearly all actives have a fitted effect of over 35% in size; further: potency means the concentration at half of the fitted maximal effect
Outline: as §1

[5] = qHTS RealTime-Glo MT Cell Viability Assay in HepG2 cells - 16 hour (AID 1224885); further: nearly all actives have a fitted effect of over 50% in size
Outline: (§3)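 Luminescence read-out: viable HepG2 cells reduce a prosubstrate to a NanoLuc substrate, giving a signal proportional to live cell number. Reads taken at 0, 8, 16, 24, 32 and 40 h of compound exposure at 37 C.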

[6] = qHTS RealTime-Glo MT Cell Viability Assay in HEK293 cells - 24 hour (AID 1224886); further: top concentration of the series differs between compounds; nearly all actives have a fitted effect of over 50% in size
Outline: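 Nonlytic real-time viability readout: viable cells convert prosubstrate to NanoLuc substrate, giving luminescence proportional to live cell number. HEK293, 600 cells/well, compound added after 5 h, continuous culture at 37 C.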

[7] = qHTS RealTime-Glo MT Cell Viability Assay in HEK293 cells - 8 hour (AID 1224887); further: top concentration of the series differs between compounds; nearly all actives have a fitted effect of over 50% in size
Outline: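 600 cells/well were plated with the nonlytic NanoLuc/prosubstrate reagent, pre-incubated 5 h, then given 23 nL of compound in DMSO. Incubation at 37 C for 40 h, with luminescence from viable-cell-reduced substrate read repeatedly from 0 h.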

[8] = A CellTox Green Cytotoxicity Assay to monitor cytotoxicity in HEK293 cells - 16 hour (AID 1224888); further: nearly all actives have a fitted effect of over 35% in size; further: potency means the concentration at half of the fitted maximal effect
Outline: as §1

[9] = qHTS RealTime-Glo MT Cell Viability Assay in HepG2 cells - 0 hour (AID 1224889); further: nearly all actives have a fitted effect of over 50% in size; further: potency means the concentration at half of the fitted maximal effect
Outline: as §3

[10] = A CellTox Green Cytotoxicity Assay to monitor cytotoxicity in HepG2 cells - 8 hour (AID 1224890); further: nearly all actives have a fitted effect of over 45% in size; further: potency means the concentration at half of the fitted maximal effect
Outline: as §2
On the % scale 0 is the no-effect control and ±100 the full control effect.

O=C(NS(=O)(=O)/C=C/c1cccs1)c1ccc(F)cc1Br
active: Potency [9] 15.5 µM
inactive: Potency [1] | Potency [2] | Potency [3] | Potency [4] | Potency [5] | Potency [6] | Potency [7] | Potency [8] | Potency [10]

CC1=CC(=O)/C(=C(/C)O)C(=O)O1
inactive: Potency [1] | Potency [2] | Potency [3] | Potency [4] | Potency [5] | Potency [6] | Potency [7] | Potency [8] | Potency [9] | Potency [10]

O=S(=O)(O)c1ccc(O)c2ncccc12
inactive: Potency [1] | Potency [2] | Potency [3] | Potency [4] | Potency [5] | Potency [6] | Potency [7] | Potency [8] | Potency [9] | Potency [10]

COc1ccc(OC)c(OC)c1
inactive: Potency [1] | Potency [2] | Potency [3] | Potency [4] | Potency [5] | Potency [6] | Potency [7] | Potency [8] | Potency [9] | Potency [10]

COCCOCCOCCOCCOC
inactive: Potency [1] | Potency [2] | Potency [3] | Potency [4] | Potency [5] | Potency [6] | Potency [7] | Potency [8] | Potency [9] | Potency [10]

CC(=O)c1c(C)c([N+](=O)[O-])c(C(C)(C)C)c([N+](=O)[O-])c1C
inactive: Potency [1] | Potency [2] | Potency [3] | Potency [4] | Potency [5] | Potency [6] | Potency [7] | Potency [8] | Potency [9] | Potency [10]

CCN(CC)CCc1nc(-c2ccccc2)no1
inactive: Potency [1] | Potency [2] | Potency [3] | Potency [4] | Potency [5] | Potency [6] | Potency [7] | Potency [8] | Potency [9] | Potency [10]

CCCCCCCCCC=O
inactive: Potency [1] | Potency [2] | Potency [3] | Potency [4] | Potency [5] | Potency [6] | Potency [7] | Potency [8] | Potency [9] | Potency [10]

CCN(CC)CCNC(C(=O)OCCC(C)C)c1ccccc1 (stereo not given)
inactive: Potency [1] | Potency [2] | Potency [3] | Potency [4] | Potency [5] | Potency [6] | Potency [7] | Potency [8] | Potency [9] | Potency [10]

CCN(CC)C(C)=O
inactive: Potency [1] | Potency [2] | Potency [3] | Potency [4] | Potency [5] | Potency [6] | Potency [7] | Potency [8] | Potency [9] | Potency [10]

CC(C)=CCCC(C)CC=O (stereo not given)
inactive: Potency [1] | Potency [2] | Potency [3] | Potency [4] | Potency [5] | Potency [6] | Potency [7] | Potency [8] | Potency [9] | Potency [10]

CC(=O)NCCCS(=O)(=O)O
inactive: Potency [5] | Potency [6] | Potency [7] | Potency [9]
active: Potency [1] 15 µM | Potency [2] 16.9 µM | Potency [3] 16.9 µM | Potency [4] 16.9 µM | Potency [8] 18.9 µM | Potency [10] 18.9 µM

Oc1ccc2c(c1)OCO2
inactive: Potency [1] | Potency [2] | Potency [3] | Potency [4] | Potency [5] | Potency [6] | Potency [7] | Potency [8] | Potency [9] | Potency [10]

Cc1ccc(O)c([C@H](CCN(C(C)C)C(C)C)c2ccccc2)c1
inactive: Potency [1] | Potency [2] | Potency [4] | Potency [5] | Potency [6] | Potency [7] | Potency [8] | Potency [9] | Potency [10]
active: Potency [3] 21.3 µM

N=C(N=C(N)N)N1CCOCC1
inactive: Potency [1] | Potency [2] | Potency [3] | Potency [4] | Potency [5] | Potency [6] | Potency [7] | Potency [8] | Potency [9] | Potency [10]

CCN(CC)CCOC(=O)C1(c2ccccc2)CCCC1
inactive: Potency [1] | Potency [2] | Potency [3] | Potency [4] | Potency [5] | Potency [6] | Potency [7] | Potency [8] | Potency [9] | Potency [10]

C[C@@H](C1=C(CCN(C)C)Cc2ccccc21)c1ccccn1
inactive: Potency [1] | Potency [2] | Potency [3] | Potency [4] | Potency [5] | Potency [6] | Potency [7] | Potency [8] | Potency [9] | Potency [10]

CC(C(=O)O)c1ccc(C(=O)c2ccccc2)s1 (stereo not given)
inactive: Potency [1] | Potency [2] | Potency [3] | Potency [4] | Potency [5] | Potency [6] | Potency [7] | Potency [8] | Potency [9] | Potency [10]

Cc1ncsc1CCO
inactive: Potency [1] | Potency [2] | Potency [3] | Potency [4] | Potency [5] | Potency [6] | Potency [7] | Potency [8] | Potency [9] | Potency [10]

CC(C)c1cccc(C(C)C)c1NC(=O)NS(=O)(=O)c1cc(C(C)(C)O)co1
inactive: Potency [1] | Potency [2] | Potency [3] | Potency [4] | Potency [5] | Potency [6] | Potency [7] | Potency [8] | Potency [9] | Potency [10]

CC(C)NCC(O)c1cc(O)cc(O)c1 (stereo not given)
inactive: Potency [1] | Potency [2] | Potency [3] | Potency [4] | Potency [5] | Potency [6] | Potency [7] | Potency [8] | Potency [9] | Potency [10]

O=C(C(=O)c1ccc(Br)cc1)c1ccc(Br)cc1
inactive: cytotoxicity increase [1] -0.258% [at 15.8 µM] | cytotoxicity [2] -5.86% [at 15.8 µM] | cytotoxicity increase [3] -9.52% [at 15.8 µM] | cytotoxicity increase [4] 6.57% [at 15.8 µM] | activity change, negative = cytotoxic [5] -1.79% [at 15.8 µM] | activity change, negative = cytotoxicity [6] 5.88% [at 15.8 µM] | activity change, negative = cytotoxicity [7] 2.33% [at 15.8 µM] | activity change [8] 0.498% [at 15.8 µM, hits give high values] | activity change, negative = cytotoxicity [9] -3.46% [at 15.8 µM] | cytotoxicity increase [10] -4.98% [at 15.8 µM]

O=C(Cl)c1ccc([N+](=O)[O-])cc1
inactive: Potency [1] | Potency [2] | Potency [3] | Potency [4] | Potency [5] | Potency [6] | Potency [7] | Potency [8] | Potency [9] | Potency [10]
